Measurements as given in PubChem BioAssay AID1159580 (chemical genetic matrix, 2015).
Several values for one entry are separate records, joined by “and”; a condition that tells them apart may be missing. Equal values may be shown once. In all, about 5,500 compounds went through this assay and about 2,000 (36%) were called active. About 18% were inconclusive and are not listed. No stated cut-off is given here; in the data, active means normalized growth mostly below about 0.91 (no sharp cut-off); inconclusive means no clear call, values can overlap the other calls; inactive means mostly above about 0.92. Some of the results follow.

Assay: chemical genetic growth profiling, strain panel (AID 1159580);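 further: tested at 20 µM; growth read once vehicle control cultures reached saturation at 30 °C; 1 = growth at the plate median or of vehicle wells; lower values mean less growth of the strain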
Details: S. cerevisiae deletion strains, growth OD

Measured: normalized growth

CCCC1O[C@@H]2CC3C4CCC5=CC(=O)C=CC5(C)C4[C@@H](O)CC3(C)[C@]2(C(=O)CO)O1 (stereo partly specified)
inactive: locus YAL013W, strain DEP1, active compounds read low 1 | locus YAL021C, strain ccr4, active compounds read low 1.01 | locus YAL026C, strain drs2, active compounds read low 1.01 | locus YAL030W, strain snc1, active compounds read low 1.01 | locus YBL061C, strain skt5, active compounds read low 1 | locus YBR009C, strain hhf1, active compounds read low 0.995 | locus YBR021W, strain FUR4, active compounds read low 1 | locus YBR023C, strain chs3, active compounds read low 1.02 | locus YBR171W, strain sec66, active compounds read low 1.01 | locus YBR229C, strain ROT2, active compounds read low 1 | locus YBR231C, strain swc5, active compounds read low 1 | locus YBR279W, strain paf1, active compounds read low 1.01 | locus YCL011C, strain gbp2, active compounds read low 0.996 | locus YCL016C, strain dcc1, active compounds read low 1.01 | locus YCL029C, strain bik1, active compounds read low 1.01 | locus YCL069W, strain vba3, active compounds read low 1.01 | locus YCR088W, strain abp1, active compounds read low 1.01 | locus YDL005C, strain med2, active compounds read low 0.985 | locus YDL035C, strain GPR1, active compounds read low 0.994 | locus YDL040C, strain nat1, active compounds read low 1.01 | locus YDL074C, strain BRE1, active compounds read low 1 | locus YDL101C, strain DUN1, active compounds read low 1.01 | locus YDL134C, strain PPH21, active compounds read low 1 | locus YDL185W, strain tfp1, active compounds read low 1.01 | locus YDL192W, strain arf1, active compounds read low 1.02 | locus YDR001C, strain nth1, active compounds read low 0.993 | locus YDR069C, strain doa4, active compounds read low 1 | locus YDR101C, strain arx1, active compounds read low 1.01 | locus YDR137W, strain rgp1, active compounds read low 0.989 | locus YDR150W, strain NUM1, active compounds read low 0.997 | locus YDR159W, strain sac3, active compounds read low 0.972 | locus YDR162C, strain NBP2, active compounds read low 1 | locus YDR195W, strain ref2 0.971 | locus YDR297W, strain sur2, active compounds read low 1.01 | locus YDR318W, strain mcm21, active compounds read low 1.03 | locus YDR334W, strain swr1, active compounds read low 1.03 | locus YDR335W, strain msn5, active compounds read low 1.01 | locus YDR388W, active compounds read low 1.02 | locus YDR392W, strain spt3, active compounds read low 1.04 | locus YDR502C, strain sam2, active compounds read low 1.02 | locus YEL003W, strain gim4, active compounds read low 1.02 | locus YEL037C, strain rad23, active compounds read low 0.995 | locus YEL061C, strain CIN8 (second series), active compounds read low 1.02 | locus YEL061C, strain CIN8, active compounds read low 1 | locus YER015W, strain faa2, active compounds read low 1.01 | locus YER016W, strain bim1, active compounds read low 1 | locus YER110C, active compounds read low 1.02 | locus YER111C, strain swi4, active compounds read low 1.02 | locus YER155C, strain BEM2 (second series), active compounds read low 1.05 | locus YER155C, strain BEM2, active compounds read low 0.989 | locus YER167W, strain BCK2, active compounds read low 1.01 | locus YFR010W, strain ubp6, active compounds read low 0.987 | locus YGL078C, strain dbp3, active compounds read low 1.01 | locus YGL086W, strain mad1, active compounds read low 1 | locus YGL167C, strain pmr1, active compounds read low 1.01 | locus YGL173C, strain kem1, active compounds read low 1 | locus YGL227W, strain vid30, active compounds read low 1 | locus YGL240W, strain doc1, active compounds read low 0.982 | locus YGL248W, strain PDE1, active compounds read low 1.01 | locus YGL253W, strain hxk2, active compounds read low 1.02 | locus YGR078C, strain PAC10, active compounds read low 0.986 | locus YGR135W, strain pre9, active compounds read low 0.998 | locus YGR229C, strain SMI1, active compounds read low 0.992 | locus YGR252W, strain gcn5, active compounds read low 1.06 | locus YHR013C, strain ard1, active compounds read low 1.03 | locus YHR027C, strain rpn1, active compounds read low 1.01 | locus YHR030C, strain SLT2, active compounds read low 1 and 1.02 | locus YHR079C, strain IRE1 (second series), active compounds read low 1.01 | locus YHR079C, strain IRE1, active compounds read low 1.01 | locus YHR094C, strain hxt1, active compounds read low 1.02 | locus YHR129C, strain ARP1, active compounds read low 1 | locus YHR142W, strain chs7, active compounds read low 1.02 | locus YHR200W, strain rpn10, active compounds read low 1.03 | locus YIL066C, strain RNR3, active compounds read low 1.01 | locus YIL073C, strain SPO22, active compounds read low 1.07 | locus YIL125W, strain kgd1, active compounds read low 0.997 | locus YIR030C, strain dcg1, active compounds read low 1.02 | locus YJL092W, strain hpr5, active compounds read low 1 | locus YJL095W, strain BCK1 (second series), active compounds read low 1.01 | locus YJL095W, strain BCK1, active compounds read low 0.994 and 1.02 | locus YJL115W, strain asf1, active compounds read low 1 | locus YJL129C, strain trk1, active compounds read low 0.98 | locus YJL134W, strain LCB3, active compounds read low 1 | locus YJL154C, strain vps35, active compounds read low 1.01 | locus YJL164C, strain tpk1, active compounds read low 1 | locus YJL166W, strain qcr8, active compounds read low 1.01 | locus YJL168C, strain set2, active compounds read low 1.02 | locus YJL187C, strain SWE1 (second series), active compounds read low 1 | locus YJL187C, strain SWE1, active compounds read low 1.02 | locus YJR043C, strain POL32, active compounds read low 1 | locus YJR066W, strain TOR1, active compounds read low 0.978
